Bioassay records deposited in PubChem by Broad Institute.
U2OS ROS induce = inducers of reactive oxygen species in cancer cells | ROS induction (% of piperlongumine), % at 10 µM | U2OS ROS induction, H2DCF-DA fluorescence | 46,000 tested, 2% active; in the data active means ROS induction above about 79%, passing the limit was not always enough
NOMO-1 viab = STK33 inhibitor candidate reducing NOMO-1 cell viability. 37,000 tested, 7.5% active. AID 2330. inhibition, % (concentration not given with the values). NOMO-1 AML viability, CellTiter-Glo luminescence, 72 h; in the data active means inhibition above about 80%
PD-1 reverse act = reversal of PD-1 mediated T-cell inhibition; primary human CD4 T cells, PD-L1 beads, CellTiter-Glo 96 h; activation, % (test concentration not listed); 29,000 tested, under 10 active; call rule not given here
Hits are given with their value; 0 = inactive; - = not tested or not shown. This is one part of a sample in which hits are shown more often than they occur.

SMILES	U2OS ROS induce	NOMO-1 viab	PD-1 reverse act
C[C@@H]1CN([C@H](C)CO)C(=O)Cc2cc(NC(=O)C3CCCCC3)ccc2O[C@@H]1CN(C)Cc1ccc(Cl)c(Cl)c1	0	114.2	0
O=C(C(C(=O)N1CCCCC1)C12CC3CC(CC(C3)C1)C2)N1CCCCC1	0	0	0
C[C@@H]1CCCCO[C@H](CN(C)S(=O)(=O)c2ccc(F)cc2)[C@@H](C)CN([C@H](C)CO)C(=O)c2cc(NS(=O)(=O)c3ccc(F)cc3)ccc2O1	0	0	-
C[C@H](CO)N1C[C@H](C)[C@H](CN(C)Cc2ccc(Cl)c(Cl)c2)Oc2ccc(NC(=O)Nc3ccc(F)cc3)cc2C1=O	0	0	0
O=C(ON1C(=O)c2ccccc2C1=O)c1ccco1	0	115	0
COc1ccc(C2C(C(=O)NC3CCCCCC3)CCC(=O)N2c2ccc(OC)cc2)cc1 (centres undefined)	0	-	-
C[C@@H]1CN([C@@H](C)CO)C(=O)Cc2cc(NC(=O)CCC(F)(F)F)ccc2O[C@@H]1CN(C)CC1CCCCC1	0	0	0
C[C@@H]1CCCCO[C@@H](CN(C)C(=O)NC2CCCCC2)[C@@H](C)CN([C@H](C)CO)C(=O)c2cc(NC(=O)Nc3cccc4ccccc34)ccc2O1	139	0	0
COC(=O)C1=C(NC(=O)c2cccc(Cl)c2)CCS1	0	0	0
O=C1C2CC=CCC2C(=O)N1c1ccccc1O (centres undefined)	0	-	-
NS(=O)(=O)c1ccc(CCNC(=O)c2cccn3c(=O)c4cc5ccccc5cc4nc23)cc1	0	-	-
COc1ccc(NC2SC(=O)N(Cc3ccccc3)C2=O)cc1 (centres undefined)	0	-	-
COC(=O)C(C(CO)Cc1ccc(O)c(OC)c1)C(O)c1ccc(O)c(OC)c1 (centres undefined)	0	107.5	0
C[C@@H]1CN([C@H](C)CO)C(=O)c2cccc(NC(=O)Nc3ccccc3)c2O[C@@H]1CN(C)Cc1ccc(C(=O)O)cc1	0	0	-
CCCn1c2ccc(C)cc2c2nnc(SCCN3CCOCC3)nc21	142	0	0
O=C(COc1ccc(S(=O)(=O)N2CCOCC2)cc1)Nc1ccccc1	0	0	0
C[C@@H]1CN([C@@H](C)CO)C(=O)c2cc(N(C)C)ccc2O[C@@H]1CN(C)Cc1ccc(Oc2ccccc2)cc1	0	90	0
O=C(/C=C/c1ccc(O)c(O)c1)O[C@@H]1C[C@](O)(C(=O)O)C[C@@H](O)[C@H]1O	0	0	-
O=C(Nc1ccccc1C(F)(F)F)C1Sc2nnc(-c3ccccc3)n2NC1c1ccc(F)cc1 (centres undefined)	0	0	0
CC(C)c1ccc(NC(=S)NCc2ccc(C#N)cc2)cc1	0	-	-
COc1ccc(CN(C)C[C@H]2OCCCC[C@@H](C)Oc3ccc(NC(=O)Nc4ccc(F)cc4)cc3C(=O)N([C@H](C)CO)C[C@@H]2C)cc1	0	0	0
CCc1ccc(N2C(=O)c3ccccc3NC2(C)C)cc1	0	-	-
Cc1ccc(CCNC(=O)C2CCN(c3nc4ccccc4o3)CC2)cc1	0	-	-
O=C(CCc1ccc(O)cc1)CC(CCc1ccc(O)cc1)O[C@@H]1OC[C@@H](O)[C@H](O)[C@H]1O (some centres undefined)	0	113	0
C[C@H]1CN([C@@H](C)CO)C(=O)c2cccc(NC(=O)Nc3ccc(F)cc3)c2O[C@@H]1CN(C)S(=O)(=O)c1ccc(Cl)cc1	0	0	-
SMILES	U2OS ROS induce	NOMO-1 viab	PD-1 reverse act
Nc1nc(SCC(=O)NCC2CCCO2)[nH]c(=O)c1-c1ccccc1 (centres undefined)	0	0	0
N#CC(C(=O)c1cccc(C(F)(F)F)c1)=C1SCCCCS1	0	0	0
O/N=C/c1c(F)cccc1F	0	0	0
C[C@H](CO)N1C[C@H](C)[C@H](CN(C)Cc2ccc(Oc3ccccc3)cc2)Oc2ccc(NC(=O)Nc3cccc4ccccc34)cc2C1=O	0	113.2	0
O[C@H]1C=C2CCN3Cc4cc5c(cc4C(C23)[C@@H]1O)OCO5 (some centres undefined)	0	110	-
CCOC(=O)CSc1n[nH]c(CN2c3ccccc3Sc3ccccc32)n1	0	117	0
O=C1NCC2(CCN(CCc3ccccc3)CC2)O1	0	0	-
C[C@H]1CN([C@@H](C)CO)C(=O)Cc2cc(NC(=O)CCCCCC(=O)Nc3ccccc3N)ccc2O[C@H]1CN(C)Cc1ccc(Oc2ccccc2)cc1	0	140	0
COc1ccc(CN(C)C[C@@H]2OCCCC[C@@H](C)Oc3ccc(NC(=O)c4ccccc4)cc3C(=O)N([C@H](C)CO)C[C@@H]2C)cc1	147	0	0
O=C(c1ccco1)N1N=C2c3ccccc3CCC2C1c1ccc(F)cc1 (centres undefined)	85	0	0
O=c1cc(-c2ccccc2)oc2cc(Cl)cc(Cl)c12	0	0	0
O=C1NC(=O)C2(COC(c3ccccc3)OC2)S1 (centres undefined)	0	0	0
Oc1ccc2oc3c(c2c1/C=N/N1CCCCC1)CCCC3	0	0	0
Cc1cccc(NC(=O)CN(c2cc(Cl)c(Cl)cc2Cl)S(C)(=O)=O)c1	0	0	0
C[C@H](CO)N1C[C@H](C)[C@H](CN(C)Cc2ccc(Oc3ccccc3)cc2)Oc2ccc(NC(=O)Cc3ccccc3)cc2C1=O	0	0	-
